Bioassay records from PubChem.
Compounds with a hit are over-represented: about 15% of the library has one in this group of screens.
Sm TGR inh: blocks Schistosoma mansoni thioredoxin glutathione reductase. Q962Y6. purified TGR, DTNB reduction, TNB absorbance 405 nm. Potency, µM (doses to about 114 µM), for inactives: top-dose activity change, negative = inhibition, usual class: inhibitors. 360,000 tested, 3% active; further: potency means the concentration at half of the fitted maximal effect; on the % scale 0 is the no-effect control and ±100 the full control effect; nearly all actives have a fitted effect of over 60% in size
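Kinetic colorimetric format: TGR-catalysed, NADPH-driven DTNB reduction monitored via TNB absorbance. Enzyme dispensed at 20 nM; compound exposure 15 min at room temperature before reaction start.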
Pf growth 48h: P. falciparum growth inhibition at 48 hours (one generation) | P. falciparum luciferase growth in erythrocytes, 48 h | Potency, µM (highest dose often 28.7 µM), without a hit: at the top dose activity change, negative = inhibition, usual class: inhibitors | 310,000 tested, 5.9% active; further: potency means the concentration at half of the fitted maximal effect; on the % scale 0 is the no-effect control and ±100 the full control effect
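Erythrocytes infected with P. falciparum carrying an integrated firefly luciferase reporter (2% hematocrit, 0.1% parasitemia final) were exposed to compounds in RPMI 1640 with 0.5% Albumax at 37 C, 5% CO2. Growth inhibition was scored as reduced luminescence.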
HCMV inh: blocks human cytomegalovirus replication; HFF cells, HCMV-luciferase reporter, 72 h; active compounds read low; 410,000 tested, 4.5% active; activity change, negative = inhibition, % at 57.5 µM; in the data active means activity change below about -60%; inconclusive means no clear call, values can overlap the other calls; inactive means above about -39%; further: on the % scale 0 is the no-effect control and ±100 the full control effect
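Inhibition of viral replication was scored as loss of reporter luminescence in HFFs infected with HCMV-luciferase (MOI 1 PFU/cell) for 72 h; compounds tested at 2 doses, normalized to buffer and Salinomycin controls.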
Pf growth 96h: P. falciparum growth inhibition at 96 hour, primary screen for plastid delayed-death inhibitors. 320,000 tested, 6.9% active. P. falciparum luciferase reporter growth, 96 h. Potency, µM (series often up to 28.7 µM), for inactives: top-dose activity change, negative = inhibition, usual class: inhibitors; further: potency means the concentration at half of the fitted maximal effect; on the % scale 0 is the no-effect control and ±100 the full control effect
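Two parasite generations (96 h, 37 C, 5% CO2) of compound exposure in infected erythrocytes (0.05% parasitemia, 2% hematocrit). Luciferase-reporter P. falciparum; decreased luminescence indicates inhibited growth, aimed at apicoplast-acting delayed death.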
SARS PLP yeast: blocks SARS-CoV papain-like protease in a yeast assay; S. cerevisiae expressing SARS-CoV PLpro, growth rescue; Potency, µM (titrated, usually from 32.9 µM), for inactives: at the top dose activity, positive = growth rescue, usual class: activators; 330,000 tested, 0.19% active; calls by dose curve; further: potency means the concentration at half of the fitted maximal effect; 0% is about no effect; nearly all actives have a fitted effect of over 55% in size
HCV inhibitor: inhibitors of hepatitis C virus infection; Huh7.5.1 HCVcc-Cre infection, luciferase reporter, 44 h; Potency, µM (top dose mostly 41.8 µM), inactives show top-dose activity change, negative = inhibition, hits mostly inhibitors; 340,000 tested, 3.4% active; AID 651820; further: potency means the concentration at half of the fitted maximal effect; on the % scale 0 is the no-effect control and ±100 the full control effect
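HCVcc-Cre virus at an moi near 0.5 was added right after compound to cells cultured 4 h from seeding (1,000 cells/well). Luciferase activity was determined 44 h later, 15 min after substrate addition at RT.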
Active calls of the source: *; ? = inconclusive; nt = not tested or not shown; [ ] = another dose, or the depositor's remark. Unless noted, the call rests on the fitted dose curve; in most records, active means well fitted curve in the direction sought with a large enough effect; inconclusive means small, poorly fitted or top-dose-only effect, or another doubt; inactive means no such curve, though single readings can be large; an effect the other way counts as inactive or inconclusive.

SMILES	Sm TGR inh	Pf growth 48h	HCMV inh	Pf growth 96h	SARS PLP yeast	HCV inhibitor
Cc1ccccc1NC(=S)NC(=O)/C=C/c1ccco1	6.3µM*	7%	-16	57%	5%	-3%
Cn1c2ccccc2c2nnc(SCC(=O)NCc3ccoc3)nc21	nt	1%	-25	-8%	0%	17%
CC12CCC(C(=O)Nc3c(Cl)cccc3Cl)(C(Br)C1=O)C2(C)C (stereo unspecified)	1%	-1%	-2	?	-1%	26%
c1ccc(Cn2nnc3c(NCc4ccc5c(c4)OCO5)nc(C4CC4)nc32)cc1	10%	1%	-14	nt	0%	8%
CC(=O)Nc1c(C(=O)O)oc2ccc(Cl)cc12	3%	-3%	100	2.6µM*	5%	19%
CCOC(=O)C1CCN(c2nc3c(S(=O)(=O)c4ccccc4)nnn3c3ccsc23)CC1	-1%	nt	0	nt	nt	nt
O=C(CC(C(=O)O)P(=O)(c1ccccc1)c1ccccc1)c1ccc(Br)cc1 (stereo unspecified)	28µM*	27%	77	8%	0%	10%
CCOC(=O)C1CCN(C(=O)c2ccccc2NS(=O)(=O)c2ccccc2)CC1	8%	22%	-17	-60%	4%	22%
N#CC(c1ccc(Cl)cc1)c1c(Cl)cc(-n2ncc(=O)[nH]c2=O)cc1Cl (stereo unspecified)	nt	?	nt	-6%	nt	nt
O=C(CSc1ccc(S(=O)(=O)N2CCCC2)cn1)Nc1ccc([N+](=O)[O-])cc1C(F)(F)F	nt	nt	-12	nt	nt	13µM*
CC(=O)Nc1ccc(N2C(=O)CC(N3CC(C)OC(C)C3)C2=O)cc1 (stereo unspecified)	22µM*	15%	-2	-10%	-2%	12%
COc1cc(/C=N/NC(=O)C2COc3ccccc3O2)ccc1O (stereo unspecified)	-2%	37%	-32	5%	0%	6%
CC(OC(=O)COc1ccccc1)C(=O)NC1CCCC1 (stereo unspecified)	22µM*	1%	1	19%	0%	8%
O=C(COC(=O)[C@@H]1CC(O)CN1S(=O)(=O)c1ccc2c(c1)OCCO2)Nc1ccccc1F (stereo partly specified)	0%	1%	62	?	5%	5%
O=C(NCCCN1CCOCC1)C(c1ccccc1)c1ccccc1	-2%	17%	11	14%	2%	7%
O=[N+]([O-])c1ccc(SNc2ccccc2)c([N+](=O)[O-])c1	nt	nt	?	nt	nt	-25%
CC(=C/C(=O)O)/C=C/c1ccco1	7.9µM*	?	7	?	-11%	3%
Nc1ccc2c3c(ccc([N+](=O)[O-])c13)CC2	nt	nt	-69*	nt	nt	nt
COCc1ccc(CN2CCc3c([nH]c4ccccc34)C2CC(C)C)o1 (stereo unspecified)	35µM*	?	-2	6.6µM*	0%	-2%
Cc1noc(C)c1COc1ccc(C(=O)OCC(=O)N2CC(=O)Nc3ccccc32)cc1	-4%	4.7µM*	8	?	-19%	18%
CC(C)n1[nH]c2ccccc2c1=O	nt	nt	6	nt	nt	nt
O=C(NCC1CCCO1)C(c1cccs1)N(C(=O)c1ccc(-c2ccccc2)[nH]1)C1CCCC1 (stereo unspecified)	-1%	10µM*	?	?	16%	-28%
O=C(Cc1ccc([N+](=O)[O-])cc1)N/N=C/c1ccccc1F	-3%	18%	-2	-2%	5%	4%
COc1cccc(C(=O)Nc2ccc(NC(=O)C3CC3)cn2)c1	-20%	152%	113	8.3µM*	-2%	16%
Cc1ccc(OCC(=O)Nc2cccnc2Cl)cc1C	10%	36%	-61*	20%	-1%	-10%
SMILES	Sm TGR inh	Pf growth 48h	HCMV inh	Pf growth 96h	SARS PLP yeast	HCV inhibitor
CS(=O)(=O)c1ncc(Cl)c(C(=O)Nc2ccc(N3CCOCC3)cc2)n1	16µM*	97%	nt	?	26%	?
C[C@H](NS(=O)(=O)c1ccc2c(c1)OCCCO2)C(=O)N1CCN(Cc2ccc(C#N)cc2)CC1	-4%	-13%	-4	?	-10%	?
COc1ccc(CN(C)C(=O)/C=C/c2ccc(S(=O)(=O)N3CCOCC3)cc2)cc1F	-1%	12µM*	-29	?	2%	?
CC(C)C(c1nnnn1C1CCCC1)N1CCCc2ccccc21 (stereo unspecified)	-9%	13µM*	-20	-15%	-32%	-16%
CC(=O)Nc1ccc(C(=O)N/N=C/c2cccnc2)cc1	2%	0%	39	3.7µM*	1%	3%
COCCN(C(=O)Nc1ccccc1)C(C)c1cccnc1 (stereo unspecified)	10%	nt	101	5.2µM*	-2%	8%
COc1ccc(NC(=O)CSc2nnc(-c3cc(C)[nH]n3)n2N)cc1	1%	-17%	-35	?	20%	8%
CCOC(=O)C1=C(C(=O)OCC)N(Cc2ccccc2)CCC1=O	nt	nt	-12	nt	nt	15%
Cn1c2ccccc2c2cc(/C=N/NC(=O)c3cc(O)cc(O)c3)ccc21	-9%	?	-23	?	?	0%
Cc1ccc(S(=O)(=O)c2nc(-c3ccccc3)oc2N2CCCC2)cc1	2µM*	12%	-35	?	3%	6%
CCC1=C(OC(=O)N(CC)CC)N2C(=O)OC(=NCC3CC3)[C@]2(Cc2ccccc2)[C@H]2C1=CC[C@H]1C(=O)N(c3ccccc3)C(=O)[C@H]12	-14%	2.6µM*	27	2.9µM*	1%	?
O=C(O)COc1ccc(-c2nccc(-c3ccccn3)n2)cc1	1%	10%	-71*	?	1%	5%
CCOc1ccc(C2C(C(N)=O)=C(C)Nc3nc(-c4ccc(OC)cc4)nn32)cc1 (stereo unspecified)	6%	nt	19	nt	nt	nt
CCN(CC)CC(=O)Nc1ccc(-c2ccc(NC(=O)CN(CC)CC)c(OC)c2)cc1OC	nt	?	-12	?	-1%	1.8µM*
COc1ccc(NC(=O)Cn2nnc(-c3ccccc3NS(=O)(=O)c3ccc(OC)cc3)n2)cc1	-3%	?	-12	7%	22%	11µM*
CN(CC(=O)Nc1ccc(OC(F)(F)F)cc1)C(=O)Cc1c(Cl)cccc1Cl	29%	?	-16	?	-2%	?
CCOc1ccc(NC(=S)NCc2ccc3c(c2)OCO3)cc1	5µM*	?	11	?	-2%	1%
CCCCC(=O)N1CCCC(c2nc(-c3cccc(OC)c3)no2)C1 (stereo unspecified)	4%	33%	3	?	0%	-7%
O=C(CCCn1c(=O)[nH]c2cc(Cl)ccc2c1=O)NCCCN1CCN(c2ccc(F)cc2)CC1	-4%	?	-62*	13%	-1%	7.9µM*
COc1ccc(-n2cc(-c3ccccc3)c3c(NCCc4ccc(OC)c(OC)c4)ncnc32)cc1	4%	nt	?	nt	nt	nt
